This is a sample that favours compounds with a hit; in the whole collection about 4.4% have one here.
TRHR PAM: qHTS for Small Molecule Agonists and Allosteric Enhancers of Human TRH Receptor: Primary Screen for Enhancers. Thyrotropin-releasing hormone receptor (Homo sapiens), P34981. actives 0.66% (n = 360,000). TRHR cells, fluo-8 calcium fluorescence, EC20 TRH enhancement. enhancement, % at 2 µM; in the data active means enhancement above about 30%
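TRHR-expressing cells loaded with fluo-8 calcium dye were read kinetically (ex 480/em 530) during compound addition, then stimulated with an EC20 of TRH (10 nM final). Enhancement of the Gq-mediated intracellular calcium response was scored.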
D1 agonist: Allosteric Agonists of the Human D1 Dopamine Receptor: qHTS; HEK293 T-REx D1 cells, calcium flux, agonist mode; activation, % at 2 µM; actives 1% (n = 360,000)
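Tetracycline-induced HEK293 TREx D1 cells, force-coupled to calcium signalling, were dye-loaded with a no-wash calcium kit. Compound was pin-added after a 10 s baseline. Fluorescence was read kinetically at 1 cycle/s for 180 s, with calcium rises flagged as agonism.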
TRHR agonist: qHTS for Small Molecule Agonists and Allosteric Enhancers of Human TRH Receptor: Primary Screen for Agonists | Thyrotropin-releasing hormone receptor (Homo sapiens), P34981 | TRHR cells, calcium flux fluo-8, FDSS agonist mode | activation, % at 2 µM | actives 0.18% (n = 360,000) | AID 493084, 2011
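Read-out: compound-evoked intracellular calcium rise in TRHR cells, fluo-8 dye, kinetic FDSS fluorescence at 1 s/cycle following a 10-cycle baseline. Cells cultured overnight before dye loading (30 min–1.5 h, RT).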
USP1 inh: Inhibitors of USP1/UAF1: Primary Screen; Ubiquitin carboxyl-terminal hydrolase 1 (Homo sapiens), O94782; recombinant USP1/UAF1, Ub-Rhodamine cleavage fluorescence; Potency, µM (highest dose often 57.1 µM), hits mostly inhibitors; actives 0.23% (n = 390,000); AID 743255, 2014; active means well fitted inhibition curve with a large enough effect; inconclusive means small, poorly fitted or top-dose-only effect; inactive means no such curve, though single readings can be large or run the other way; further: nearly all actives have a fitted effect of over 60% in size
Target sequence (O94782 whole entry, looked up): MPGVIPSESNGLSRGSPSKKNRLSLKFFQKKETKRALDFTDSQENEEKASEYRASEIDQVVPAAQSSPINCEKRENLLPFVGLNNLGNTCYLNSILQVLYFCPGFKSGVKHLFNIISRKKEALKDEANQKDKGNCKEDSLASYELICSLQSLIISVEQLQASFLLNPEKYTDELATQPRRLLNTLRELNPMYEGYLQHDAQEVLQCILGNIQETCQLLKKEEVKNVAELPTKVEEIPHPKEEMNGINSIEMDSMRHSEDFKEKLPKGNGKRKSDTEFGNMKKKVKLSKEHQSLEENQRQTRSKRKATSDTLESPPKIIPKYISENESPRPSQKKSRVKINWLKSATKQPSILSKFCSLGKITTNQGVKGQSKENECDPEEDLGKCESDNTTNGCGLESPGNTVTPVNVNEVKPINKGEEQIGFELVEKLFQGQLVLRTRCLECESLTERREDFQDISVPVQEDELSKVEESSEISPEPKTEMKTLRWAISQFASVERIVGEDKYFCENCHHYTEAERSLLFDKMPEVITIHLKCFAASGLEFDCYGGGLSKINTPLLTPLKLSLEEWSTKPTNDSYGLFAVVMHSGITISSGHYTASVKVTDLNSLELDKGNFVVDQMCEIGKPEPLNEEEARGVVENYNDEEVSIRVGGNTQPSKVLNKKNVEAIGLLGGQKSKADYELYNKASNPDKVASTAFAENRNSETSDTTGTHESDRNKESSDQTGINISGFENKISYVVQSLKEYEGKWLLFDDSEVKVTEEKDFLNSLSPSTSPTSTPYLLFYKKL
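High-throughput fluorogenic screen: 1nM USP1/UAF1 complex, Ub-Rho substrate 150nM final, 50mM HEPES pH 7.8 with 0.5mM EDTA, 0.1 mg/ml BSA, 1mM TCEP and 0.01% Tween-20.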
D1 antag: Antagonist of Human D 1 Dopamine Receptor: qHTS | D(1A) dopamine receptor (Homo sapiens), P21728 | HEK293 TREx D1 cells, calcium flux, dopamine EC80; hits give low values | activity change, negative = inhibition, % at 10 µM | actives 3.2% (n = 360,000); in the data active means activity change below about -30%
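Kinetic fluorescence of a calcium dye serves as the read-out. D1-expressing Hek293 Trex cells, induced overnight at 30 C, are exposed to compound for 180 s before an EC80 dopamine addition, then read 180 s further.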
D1 potentiator: Potentiators of Human D1 Dopamine Receptor: qHTS; D(1A) dopamine receptor (Homo sapiens), P21728; HEK293 TREx D1 cells, calcium flux, dopamine EC20 potentiation; potentiation, % at 10 µM; actives 0.036% (n = 360,000); in the data active means potentiation above about 30%
Numbers stand for hits; i = inactive; ? = inconclusive; nt = not tested or not shown; ! = not confirmed by another sample. Unless noted, no stated cut-off is given here; in the data, active means activation above about 30%; inactive means the rest.

SMILES | TRHR PAM | D1 agonist | TRHR agonist | USP1 inh | D1 antag | D1 potentiator
O=C(CCCOc1ccc(Cl)cc1Cl)N/N=C/c1ccc(Cl)cc1 | i | i | i | i | i | i
Cc1c(C(=O)OCC(=O)N2c3ccccc3CC2C)oc2ccccc12 (configuration not stated) | i | i | i | i | -65 | i
Cc1ccc(CN(C(=O)COc2cccc(Cl)c2)c2ccccn2)o1 | i | i | i | i | i | i
Cc1cc(C)c(S(=O)(=O)NCc2nc3nc(C)cc(C)n3n2)c(C)c1 | i | i | i | i | i | i
Cc1ccccc1Nc1nc(N)nc(COC(=O)CCS(=O)(=O)c2ccccc2)n1 | i | i | i | i | i | i
COc1ccccc1NC(=O)CN(C)S(=O)(=O)c1ccc2c(c1)c(=O)n(C)c(=O)n2C | i | i | i | i | i | i
Cn1c(=O)c2cc(S(=O)(=O)NC(Cc3ccccc3)C(=O)NCC3CCCO3)ccc2n(C)c1=O (configuration not stated) | i | i | i | i | -39 | i
COc1ccc(C(=O)Nc2sc3c(c2C(=O)O)CC(C)(C)OC3)cc1 | i | i | i | i | i | i
CCOC(=O)c1c(NC(=O)CSc2ncccn2)sc2c1CCN(Cc1ccccc1)C2 | i | i | i | ? | -77.7 | i
CN1C(=O)Cc2cc(S(=O)(=O)CCC(=O)Nc3ccccc3)ccc21 | i | i | i | i | i | i
O=c1c(-c2cc(-c3ccc(F)cc3)nc3c2COc2ccc(Cl)cc2-3)coc2ccc(F)cc12 | i | i | i | i | i | i
CCOc1ccc(C(=O)CSc2nnc3cc(C)c4ccccc4n23)cc1 | i | i | i | i | i | i
COc1cc(OC)cc(C(=O)NC(C(=O)NNC(=O)c2ccc(C)cc2)C(C)C)c1 (configuration not stated) | i | i | i | i | i | i
Cc1cc(C(=O)Nc2cnn(Cc3ccc(Cl)cc3Cl)c2)no1 | i | i | i | i | i | i
Nc1nc(-c2ccc(Cl)cc2)nc(-c2ccc(Cl)cc2)n1 | i | i | i | i | -35 | i
CC(=O)c1ccc(N2CCN(S(=O)(=O)c3ccc(-c4cc(C(F)(F)F)on4)s3)CC2)cc1 | i | i | i | i | -31 | i
CCCCOc1ccc(-c2nc(/C=N/c3nccs3)c(O)o2)cc1 | i | i | i | i | i | i
Cc1ccc(OCC(=O)Nc2ccc(S(=O)(=O)N3CCN(C)CC3)cc2)cc1 | i | i | i | i | i | i
COc1ccc(CNC(=O)Cn2c(=O)oc3cc(S(=O)(=O)N4CCCC4)ccc32)cc1 | i | i | i | i | -41.0! | i
N#Cc1ccc(OCC(=O)N2CCN(C(=O)c3ccco3)CC2)cc1 | i | i | i | i | -35 | i
NC(=O)C1(c2ccccc2)CCCN1C(=O)c1ccccc1Br (configuration not stated) | 36 | i | i | i | i | i
Cc1cc(NO)c(C(C)C)cc1N=O | i | 36 | i | i | i | i
O=C(CCn1c(=O)c2cccn2c2ccc(F)cc21)NCc1ccccc1F | i | i | i | i | -69 | i
CCOC(=O)C1=C(CN(C)Cc2ccccc2)NC(=O)NC1c1ccc(OC(C)C)cc1 (configuration not stated) | i | i | i | ? | i | i
O=C(NCC1COc2ccccc2O1)c1ccc(NC(=O)c2ccco2)cc1 (configuration not stated) | i | i | i | i | -30 | i
SMILES | TRHR PAM | D1 agonist | TRHR agonist | USP1 inh | D1 antag | D1 potentiator
CCOc1cccc(C(=O)Nc2ccc(N3CCN(S(C)(=O)=O)CC3)cc2)c1 | i | i | i | i | i | i
CCC(=O)NC(c1ccc([N+](=O)[O-])cc1)c1c(O)ccc2ccccc12 (configuration not stated) | i | i | i | i | -37 | i
CC(CCc1ccccc1)NC(=O)/C=C/c1ccc(Cl)cc1 (configuration not stated) | i | i | i | i | -86.4 | i
CCC(C)NC(=O)c1cc(CC(C)C)on1 (configuration not stated) | i | i | i | i | -30 | i
Cc1ccc(S(=O)(=O)N2CCOCC2)cc1C(=O)Nc1ccccc1C(=O)O | i | i | i | i | i | i
COc1ccc(OC)c(NC(=O)CSC2=Nc3ccccc3C3=NC(CCC(=O)NCc4ccco4)C(=O)N23)c1 (configuration not stated) | i | i | i | i | i | i
Cc1ccc(Cl)cc1NC(=O)c1sc(-n2nc(C)c(Cc3ccc4c(c3)OCO4)c2C)nc1C | i | i | i | ? | i | i
O=C(NC(=S)Nc1nc(-c2ccccc2)cs1)c1cncc(Br)c1 | i | 37 | i | i | i | i
CN1C(=O)/C(=C/c2cccc(Cl)c2)Sc2ccc(C(=O)NCc3cccnc3)cc21 | i | i | i | i | -40 | i
CC(=O)c1ccc(S(=O)(=O)NC2CC(=O)N(c3ccc(Cl)cc3)C2)cc1 (configuration not stated) | i | i | i | i | -34 | i
CCCCNC(=S)Nc1ccc(SC(F)F)cc1 | i | i | i | i | -42 | i
COc1ccccc1N(C(=O)c1ccncc1)c1nc(-c2ccc([N+](=O)[O-])cc2)cs1 | i | i | i | i | -38 | i
COc1ccc(C)cc1NC(=O)NC(C)c1ccncc1 (configuration not stated) | i | i | i | i | -32 | i
N#Cc1c(NC(=O)c2ccccc2)sc2c1CCCCC2 | i | i | i | i | i | i
O=C(Nc1cccc(-n2cnnn2)c1)c1ccco1 | i | i | i | i | -57 | i
Cc1cc(NC(=O)/C=C/c2cccc(Cl)c2)n(-c2nc3ccccc3[nH]2)n1 | i | i | i | i | i | i
O=C(Cn1c(=O)oc2cc(Cl)ccc21)Nc1cccc(C(F)(F)F)c1 | i | i | i | i | -46.9 | i
O=C1CCc2cc(OCCCCc3nnnn3C3CCCCC3)ccc2N1 | i | i | i | i | -42! | i

From PubChem BioAssay
